Screens as filed in PubChem BioAssay.
Shown are actives, neighbours in structure and some others; about 2.4% of the full set was active somewhere.
Cruzain noTriton = inhibitors of Trypanosoma cruzi cruzain without detergent | P25779 | purified cruzain, Z-FR-AMC fluorescence, no detergent | 200,000 compounds, 2.3% hits | AID 1476 | Potency, µM, most hits filed as inhibitors; also: nearly all actives have a fitted effect of over 40% in size
Target sequence (P25779 123-467 limits assumed): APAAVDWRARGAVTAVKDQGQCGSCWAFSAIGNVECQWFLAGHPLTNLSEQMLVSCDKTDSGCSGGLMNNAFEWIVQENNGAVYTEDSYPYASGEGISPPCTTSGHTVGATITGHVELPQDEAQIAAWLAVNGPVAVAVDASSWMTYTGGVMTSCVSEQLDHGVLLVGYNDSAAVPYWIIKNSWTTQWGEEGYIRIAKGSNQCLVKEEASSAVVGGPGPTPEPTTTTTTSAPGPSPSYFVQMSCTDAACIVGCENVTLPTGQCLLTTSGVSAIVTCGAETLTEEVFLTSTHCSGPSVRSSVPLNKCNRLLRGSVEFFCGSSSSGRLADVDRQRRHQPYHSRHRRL
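Detergent-free condition (0.00005% Triton X-100) in acetate buffer pH 5.5 with DTT. 1.5 nM enzyme and compound were pre-mixed 15 min, then 2 uM Z-FR-AMC substrate added; reaction progress from fluorescence change between first and third reads (60 s).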
Cruzain Triton = blocks cruzain activity in presence of Triton detergent. P25779. purified cruzain, Z-FR-AMC fluorescence, 0.01% Triton. Potency, µM, most hits filed as inhibitors. 200,000 compounds, 0.43% hits. AID 1478; also: nearly all actives have a fitted effect of over 40% in size
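Enzyme 1.5 nM, Z-FR-AMC 2 uM, NaOAc 100 mM pH 5.5, DTT 5 mM, Triton X-100 0.01%; 15 min RT compound preincubation; kinetic ex360/em450, 60 s delta.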
Of the large screens only hits and unclear results are named; the others gave an inactive call; ! = repeats disagree. Calls follow the shape of the dose curve; as a rule, active = well fitted curve in the direction sought with a large enough effect; inconclusive = small, poorly fitted or top-dose-only effect, or another doubt; inactive = no such curve, though single readings can be large; an effect the other way counts as inactive or inconclusive.

COc1ccc2c(c1)Cc1sc(NC(=O)c3cccc(Cl)c3)nc1-2	none
C/C(CC(=O)Nc1ccc(OCc2ccccc2)cc1)=N\NC(=O)C(=O)Nc1cccc(C)c1	Cruzain noTriton 31.6µM
CCCCN(CC)C(=O)Nc1ccc2c(c1)N(C)C(=O)c1ccccc1S2	none
Cc1cc(C)cc(NC(=O)Cn2nnc(-c3nc(-c4ccncc4)no3)c2N)c1	none
O=S(=O)(c1ccccc1)N1CCn2c(nc3ccccc32)C1	none
O=C(O)CN1CCN(CC(=O)O)CC(=O)[O][Hg][O]C(=O)C1	none
O=C(Cn1c(=O)n(Cc2ccco2)c(=O)c2ccccc21)Nc1cccc(F)c1	none
Cc1ccc(-n2c(COc3c(C)cccc3C)nnc2SCC(=O)Nc2nccs2)cc1	Cruzain noTriton 25.1µM
CC(C)NS(=O)(=O)c1ccc2nc(NC(=O)c3cncc(Br)c3)sc2c1	none
NC(=O)c1ccccc1NC(=O)CN1c2ccccc2S(=O)(=O)c2ccccc21	none
CCc1ccc(CN(C(=O)Nc2cccc(Cl)c2)c2ccccn2)cc1	none
COc1ccc(C(=N/O)/C(=N/O)c2ccc(OC)cc2)cc1	none
CCCCNC(=S)N(C)/N=C/c1sc(N2CCCCC2)nc1-c1cccs1	none
Cc1ccccc1CCNC(=O)c1ccc2c(c1)nc1n2CCCCC1	none
CC1=Nc2cc(C(=O)NC3CCCC3)ccc2Sc2ccc(Cl)cc21	Cruzain noTriton inconclusive
CC(C)(C)OC(=O)N1CCC(c2c(C(=O)Nc3ccc4c(c3)OCO4)cnn2-c2ccc(F)cc2F)CC1	none
Cc1cccn2c(=O)c3cc(C#N)c(=O)n(-c4nnc(SCc5ccc(Cl)cc5)s4)c3nc12	Cruzain noTriton 20µM
CCOc1ccc(N2C(=O)CC(S/C(N)=N/N=C/c3cccs3)C2=O)cc1 (configuration not stated)	Cruzain noTriton 10µM
CCOc1ccc(CCNC(=O)c2cccc(-n3c(C)nc4cccnc43)c2C)cc1	none
N#Cc1ccc(-c2ccc(Cl)cc2)nc1SCC(=O)c1cccc(Cl)c1	Cruzain noTriton 10µM
COc1ccc2c(c1)c(=O)c(S(=O)(=O)c1ccc(Cl)cc1)cn2Cc1cc(C)ccc1C	Cruzain noTriton 10µM
O=S(=O)(c1ccccc1C(F)(F)F)N1CCN(S(=O)(=O)c2ccccc2C(F)(F)F)CC1	Cruzain noTriton 20µM
N=c1oc2cc(O)ccc2cc1C(=O)Nc1nc2ccccc2s1	Cruzain noTriton 20µM, Cruzain Triton 12.6µM
CCCOc1ccc(-c2nc(SCC(=O)c3ccc(Cl)cc3)n[nH]2)cc1	Cruzain noTriton 10µM
CCN(Cc1ccccc1)C(=O)c1cnn(-c2ccc(F)cc2)c1-n1cccc1	none
COc1ccc(C2c3c(ccc4ccccc34)Oc3ncn4nc(CO/N=C/c5ccccc5)nc4c32)cc1 (configuration not stated)	Cruzain noTriton 3.16µM
O=C(CSc1ncc2c(n1)-c1cc(Cl)ccc1N(Cc1ccccc1)S2(=O)=O)Nc1ccc(F)cc1F	none
COc1ccc(OC)c(NC(=O)c2cnn(-c3ccc(C)cc3)c2C2CCNCC2)c1	none
O=C1/C(=C/c2c[nH]c3ccccc23)CCC/C1=C\c1c[nH]c2ccccc12	Cruzain noTriton 25µM
COc1ccc2nc(/C(C#N)=C\c3ccc(Oc4ccc([N+](=O)[O-])cn4)cc3)[nH]c2c1	Cruzain noTriton 25µM
CC1Cc2ccccc2N1C(=O)CSc1nnc(-c2ccccc2)c(-c2ccccc2)n1 (configuration not stated)	Cruzain noTriton 16µM
COc1ccc(Nc2nnc(SCC(=O)Nc3cc(C)on3)s2)cc1	none
Cc1ccc(S(=O)(=O)N(C)Cc2ccc(C(=O)N/N=C/c3ccc(OC(F)F)cc3)cc2)cc1	Cruzain noTriton 10µM
O=C1c2ccccc2OC2(C=Cc3ccccc3O2)N1Cc1ccccc1 (configuration not stated)	Cruzain noTriton 25.1µM
CCOc1ccccc1N1Cc2cc(C)c(C)cc2C1	Cruzain noTriton 25µM
COc1ccccc1C(=O)Nc1nc2nc(C)c(Cc3ccccc3)c(=O)n2[nH]1	none
CCOC(=O)c1c(NC(=S)Nc2ccccc2)sc2c1CCCCC2	none
C[C@H]1C2C=C[C@H]1[C@@H](C(=O)O)[C@@H]2c1c2ccc(=O)c(O)c-2oc2c(O)c(O)ccc12	none
CCN(CC)c1ccc(C(=O)N2CCc3c([nH]c4ccccc34)C2c2ccc(F)cc2)cc1 (configuration not stated)	Cruzain noTriton 16µM
Cc1ccc2nc(/C(C#N)=C\c3cc(C)n(-c4cccc([N+](=O)[O-])c4)c3C)[nH]c2c1	Cruzain noTriton 25µM
Cc1c(C(=O)N2CCC(C)CC2)c(S(=O)(=O)Nc2cccc(C#N)c2)c(C)n1C	none
COc1cc2nc(NCc3ccccc3)n3nc(-c4ccccc4)nc3c2cc1OC	none
CCc1ccc(S(=O)(=O)NCc2nc3cccnc3n2Cc2ccccc2Cl)cc1	none
Cc1ccccc1NC(=O)CSc1nc(-c2ccccc2)cn1-c1ccccc1F	none
O=C(COC(=O)CNC(=O)c1cccc(F)c1)NCCC1=CCCCC1	Cruzain noTriton 13µM, Cruzain Triton 16µM
Oc1ccc(C2Nc3cccc4cccc(c34)N2)c(O)c1	Cruzain noTriton 15.8µM, Cruzain Triton inconclusive
O=C(CCCn1c(=O)c2cccn2c2cccnc21)Nc1ccccc1C(F)(F)F	none
CCc1nn(CC(=O)NC(C)CC)c(=O)c2cc3c(OC)cccc3n12 (configuration not stated)	none
CC1=C(C(=O)OC2CCCCCC2)C(c2c(F)cccc2Cl)CC(=O)N1 (configuration not stated)	none
COc1ccc2c(c1)-c1nc(NC(=O)c3ccc(C)cc3)sc1CC2	Cruzain noTriton inconclusive
Cc1cccc(OCC(=O)NC(C)C(=O)N/N=C/c2c(OCc3ccccc3)ccc3ccccc23)c1 (configuration not stated)	Cruzain noTriton 15.8µM
CCn1ccc2c(OCC(=O)Nc3ccc(OC)cc3OC)cccc2c1=O	Cruzain noTriton inconclusive
CC1CCc2cc(F)ccc2N1C(=O)CSc1nnc2c3cc(F)ccc3n(C)c2n1 (configuration not stated)	none
CCCOc1ccc(C2=NC(c3ccc(F)cc3)=Nc3ccc(OC)cc3N2)cc1	Cruzain noTriton 10µM
COc1ccc(CCNc2nc3ccccc3n3nnnc23)cc1OC	none
Cc1ccc2[nH]c(CSc3nnc(NC(=O)COc4ccccc4C)s3)cc(=O)c2c1	none
CCCCOc1ccc(C(=O)Nc2cc(-c3ccc(C)cc3)no2)cc1	none
Cc1ccc(C(=O)NN2C(=O)/C(=C/c3cn(C)c4ccccc34)SC2=S)cc1	Cruzain noTriton 10µM
O=C(C/C=N/OCc1ccc(Cl)cc1)c1cnc(-c2ccccc2)s1	none
Cc1cccn2c(=O)c(/C=C(\C#N)c3nc4ccccc4n3C)c(Oc3ccc(Br)cc3)nc12	none
COc1cccc(N2CCN(C(=O)c3cc4c(=O)n(Cc5cccs5)ccc4nc3C)CC2)c1	Cruzain noTriton inconclusive
O=C(c1ccco1)N1CCN(c2nc3ccccc3n3nnnc23)CC1	none
CCc1nn(CC(=O)N(CC)Cc2ccccc2)c(=O)c2cc3occc3n12	none
Cc1ccc(C(=O)N/N=C/c2cc(C)n(-c3ccc(Br)cc3)c2C)cc1[N+](=O)[O-]	Cruzain noTriton 20µM
